For assay [1], the target named is Platelet-derived growth factor receptor alpha (Homo sapiens) (UniProt P16234). The settings on record: at 1 µM.
For assay [2] the target is unchanged. The settings on record: at 10 µM.
Assay [3] addresses Platelet-derived growth factor receptor beta (Homo sapiens) (UniProt P09619). The conditions noted are these: at 1 µM.
Assay [4] has the same target. The conditions noted are these: at 10 µM.
Assay [5] concerns the target T1, 3-phosphoinositide-dependent protein kinase 1 (Homo sapiens) (UniProt O15530).
T1 sequence (whole entry): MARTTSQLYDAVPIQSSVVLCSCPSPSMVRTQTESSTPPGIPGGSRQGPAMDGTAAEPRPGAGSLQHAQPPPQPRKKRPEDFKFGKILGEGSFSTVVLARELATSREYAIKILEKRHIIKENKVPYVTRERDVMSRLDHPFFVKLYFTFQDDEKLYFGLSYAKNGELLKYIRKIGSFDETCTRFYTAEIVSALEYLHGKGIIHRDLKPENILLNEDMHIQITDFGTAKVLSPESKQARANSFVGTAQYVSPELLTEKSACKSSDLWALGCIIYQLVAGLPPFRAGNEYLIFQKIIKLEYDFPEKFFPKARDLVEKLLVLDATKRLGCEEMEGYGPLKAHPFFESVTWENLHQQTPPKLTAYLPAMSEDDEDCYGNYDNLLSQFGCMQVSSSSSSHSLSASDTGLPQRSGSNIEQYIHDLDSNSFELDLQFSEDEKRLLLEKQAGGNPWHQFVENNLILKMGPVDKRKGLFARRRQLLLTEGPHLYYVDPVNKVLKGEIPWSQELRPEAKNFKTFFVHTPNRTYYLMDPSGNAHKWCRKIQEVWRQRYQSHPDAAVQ
The conditions noted are these: at 1 µM.

In assay [6] the target is T1, 3-phosphoinositide-dependent protein kinase 1 (Homo sapiens). The conditions noted are these: at 10 µM.
Assay [7] concerns the target cAMP-dependent protein kinase catalytic subunit alpha (Homo sapiens) (UniProt P17612). The conditions noted are these: at 1 µM.
The target is the same in assay [8]. The settings on record: at 10 µM.
The target of assay [9] is RAC-gamma serine/threonine-protein kinase (Homo sapiens) (UniProt Q9Y243). The settings on record: at 1 µM.
Chain of RAC-gamma serine/threonine-protein kinase (Homo sapiens) (Q9Y243 whole entry): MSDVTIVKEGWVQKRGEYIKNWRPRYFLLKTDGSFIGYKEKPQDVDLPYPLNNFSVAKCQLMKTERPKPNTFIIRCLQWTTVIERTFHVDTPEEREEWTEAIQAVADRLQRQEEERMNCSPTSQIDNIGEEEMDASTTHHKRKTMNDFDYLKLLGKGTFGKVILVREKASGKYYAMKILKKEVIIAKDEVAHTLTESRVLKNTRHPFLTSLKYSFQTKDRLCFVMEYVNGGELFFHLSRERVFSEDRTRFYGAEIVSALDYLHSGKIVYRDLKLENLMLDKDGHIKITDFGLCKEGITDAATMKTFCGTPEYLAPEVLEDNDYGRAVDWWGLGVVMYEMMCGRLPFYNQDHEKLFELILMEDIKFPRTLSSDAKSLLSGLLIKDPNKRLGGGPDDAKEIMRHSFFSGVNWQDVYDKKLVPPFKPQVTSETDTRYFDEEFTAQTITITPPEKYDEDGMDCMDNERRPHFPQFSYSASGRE
Assay [10] has the same target. The settings on record: at 10 µM.

Here are results for 16 molecules from ChEMBL document CHEMBL2218924, “A broad activity screen in support of a chemogenomic map for kinase signalling research and drug discovery” (Biochem J, 2013).

Chain of Platelet-derived growth factor receptor beta (Homo sapiens) (P09619 whole entry): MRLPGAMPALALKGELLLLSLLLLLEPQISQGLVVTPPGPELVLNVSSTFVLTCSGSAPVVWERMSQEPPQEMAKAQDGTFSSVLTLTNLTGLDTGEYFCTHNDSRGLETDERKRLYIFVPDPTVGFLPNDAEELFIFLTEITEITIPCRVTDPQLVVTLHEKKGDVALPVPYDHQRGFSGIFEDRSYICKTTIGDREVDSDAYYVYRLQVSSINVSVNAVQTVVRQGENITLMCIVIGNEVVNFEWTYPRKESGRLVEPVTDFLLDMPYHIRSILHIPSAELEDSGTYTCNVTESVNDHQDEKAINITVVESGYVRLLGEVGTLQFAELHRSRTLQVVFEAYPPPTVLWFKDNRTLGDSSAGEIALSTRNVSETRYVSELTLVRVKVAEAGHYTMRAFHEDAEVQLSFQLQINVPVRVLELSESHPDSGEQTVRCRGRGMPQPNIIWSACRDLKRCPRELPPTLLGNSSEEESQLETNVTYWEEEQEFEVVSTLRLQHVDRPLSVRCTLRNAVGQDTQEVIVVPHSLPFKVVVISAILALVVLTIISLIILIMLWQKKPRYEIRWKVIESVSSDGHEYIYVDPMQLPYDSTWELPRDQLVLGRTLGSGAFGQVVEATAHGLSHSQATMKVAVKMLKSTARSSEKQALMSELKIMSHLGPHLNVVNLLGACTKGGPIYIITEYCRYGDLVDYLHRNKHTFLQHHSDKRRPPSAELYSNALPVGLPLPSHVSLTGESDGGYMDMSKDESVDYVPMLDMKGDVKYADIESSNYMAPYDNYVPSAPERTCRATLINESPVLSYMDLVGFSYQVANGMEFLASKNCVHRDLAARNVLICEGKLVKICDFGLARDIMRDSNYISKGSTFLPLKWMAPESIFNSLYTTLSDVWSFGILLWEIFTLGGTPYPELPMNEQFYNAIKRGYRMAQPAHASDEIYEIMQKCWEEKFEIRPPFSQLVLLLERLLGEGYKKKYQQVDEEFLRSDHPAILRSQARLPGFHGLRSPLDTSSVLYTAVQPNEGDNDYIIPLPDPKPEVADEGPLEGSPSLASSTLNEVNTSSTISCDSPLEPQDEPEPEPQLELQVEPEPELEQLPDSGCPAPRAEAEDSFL
Chain of Platelet-derived growth factor receptor alpha (Homo sapiens) (P16234 whole entry): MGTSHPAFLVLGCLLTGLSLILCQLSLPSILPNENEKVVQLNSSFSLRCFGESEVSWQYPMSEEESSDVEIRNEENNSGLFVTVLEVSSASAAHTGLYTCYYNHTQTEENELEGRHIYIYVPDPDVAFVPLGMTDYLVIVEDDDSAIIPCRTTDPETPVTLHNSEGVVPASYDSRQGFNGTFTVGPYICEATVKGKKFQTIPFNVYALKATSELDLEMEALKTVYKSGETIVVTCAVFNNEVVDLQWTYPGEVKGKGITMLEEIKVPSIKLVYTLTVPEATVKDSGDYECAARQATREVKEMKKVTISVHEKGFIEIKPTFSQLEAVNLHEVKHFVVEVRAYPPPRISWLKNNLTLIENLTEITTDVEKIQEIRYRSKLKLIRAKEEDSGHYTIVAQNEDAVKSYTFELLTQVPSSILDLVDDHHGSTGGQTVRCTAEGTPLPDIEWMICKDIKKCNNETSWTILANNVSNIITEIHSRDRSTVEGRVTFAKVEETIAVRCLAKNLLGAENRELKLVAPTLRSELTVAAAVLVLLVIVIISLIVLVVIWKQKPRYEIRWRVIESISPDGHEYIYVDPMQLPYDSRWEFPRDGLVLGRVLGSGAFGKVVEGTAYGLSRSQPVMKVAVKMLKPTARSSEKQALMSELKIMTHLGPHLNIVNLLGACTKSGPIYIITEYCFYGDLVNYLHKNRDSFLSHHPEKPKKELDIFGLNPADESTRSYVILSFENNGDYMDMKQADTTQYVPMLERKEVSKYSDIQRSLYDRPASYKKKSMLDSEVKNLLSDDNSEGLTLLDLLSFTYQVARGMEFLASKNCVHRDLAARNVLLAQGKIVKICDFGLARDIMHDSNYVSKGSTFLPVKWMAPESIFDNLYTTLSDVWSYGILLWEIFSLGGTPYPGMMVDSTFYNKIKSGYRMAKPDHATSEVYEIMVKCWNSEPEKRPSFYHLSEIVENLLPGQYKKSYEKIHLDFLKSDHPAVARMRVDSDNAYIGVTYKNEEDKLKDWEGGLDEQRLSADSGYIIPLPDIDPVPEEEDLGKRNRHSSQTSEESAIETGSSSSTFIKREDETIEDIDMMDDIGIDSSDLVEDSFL

In general, residual activity refers to the signal under treatment as a percentage of the control signal. `Ic1cccc(CSc2nnc(-c3ccncc3)o2)c1`: the residual activity in assay [1] was 104%; in [2], 97%; in assay [3] it was 99%; in [4] it was 97%; in [5], 56%; in [6] it was 44%. The residual activity is 99% in [7], 79% in assay [8], 92% in assay [9] and 74% in assay [10].
As to `O=C(Nc1cccc(Nc2cc(Nc3cccc(C(F)(F)F)c3)ncn2)c1)C1CC1`, the residual activity was 110% in assay [1]; 109% in assay [2]; 98% in assay [3]; 93% in assay [4]; 93% in assay [5]; 87% in assay [6]. In addition, the residual activity in [7] is 103%; in assay [8], 112%; in [9], 90%; in assay [10], 96%.
Regarding `CO[C@H]1[C@@H](OC)C[C@H](C)[C@@H](OC)C2=CC(=O)C=C(NC(=O)/C(C)=C/C=C/[C@H](OC)[C@@H](OC(N)=O)/C(C)=C/[C@@H]1C)C2=O`, the residual activity in [1] worked out at 114%; in assay [2], 107%; in assay [3], 108%; in [4], 80%; in assay [5] it was 112%; in [6], 96%. In addition, the residual activity in [7] came out at 79%; in assay [8] it was 70%; in [9], 94%; in assay [10] it was 75%.
Consider `CC#CC(=O)Nc1cc2c(Nc3ccc(F)c(Cl)c3)ncnc2cn1`, for which the residual activity in assay [1] came out at 113%; in [2], 42%; in assay [3], 105%; in assay [4], 86%; in assay [5], 102%; in assay [6], 100%. In addition, the residual activity in assay [7] was determined as 99%; in assay [8], 77%; in [9] it was 93%; in assay [10], 91%.
Regarding `Oc1n[nH]c2nnc(-c3c(-c4ccccc4)nn4ccccc34)cc12`, the residual activity in assay [1] was 103%; in [2], 110%; in assay [3], 103%; in assay [4], 110%; in [5], 85%; in assay [6], 70%. For the same molecule, the residual activity in assay [7] was 86%; in assay [8] it was 101%; in [9], 96%; in assay [10] it was 84%.
As to `O=C1Nc2cc(Br)ccc2/C1=C1/Nc2ccccc2/C1=N\O`, the residual activity amounted to 30% in assay [1]; 6% in assay [2]; 36% in [3]; 11% in [4]; 42% in assay [5]; 37% in [6]. For the same molecule, the residual activity was 89% in assay [7], 97% in [8], 83% in assay [9] and 83% in [10].
As to `COc1cccc(-c2cc(=O)c3ccccc3o2)c1N`, the residual activity in [1] turned out to be 107%; in [2] it was 110%; in assay [3], 114%; in assay [4], 108%; in assay [5] it was 114%; in [6] it was 99%. The residual activity in [7] is 96%; in [8], 95%; in assay [9] it was 100%; in [10], 95%.
`O=C1NC(=O)c2c1c1c3ccccc3[nH]c1c1[nH]c3cc(Br)ccc3c21`: the residual activity in [1] came out at 101%; in [2], 95%; in assay [3], 89%; in [4] it was 76%; in assay [5], 75%; in assay [6], 29%. The residual activity in assay [7] was 97%; in assay [8], 101%; in assay [9], 75%; in [10], 77%.
Take `O=Nc1c(-c2c(O)[nH]c3ccccc23)[nH]c2ccccc12`: the residual activity in assay [1] was determined as 87%; in [2], 37%; in [3] it was 84%; in assay [4], 26%; in assay [5] it was 53%; in assay [6], 9%. The residual activity came out at 90% in assay [7], 54% in [8], 95% in assay [9] and 64% in assay [10].
For `CCN(CC)CCCCN1c2ccccc2Oc2ccc(Cl)cc21`, the residual activity worked out at 126% in [1]; 104% in assay [2]; 119% in assay [3]; 108% in assay [4]; 131% in assay [5]; 138% in assay [6]. Further, the residual activity in assay [7] was 95%; in assay [8], 147%; in assay [9], 126%; in assay [10], 113%.
As for `Cn1cnc2cc3c(Nc4cccc(Br)c4)ncnc3cc21`, the residual activity in [1] worked out at 108%; in assay [2] it was 79%; in assay [3], 103%; in assay [4], 81%; in assay [5], 106%; in assay [6], 92%. In addition, the residual activity turned out to be 99% in assay [7], 75% in [8], 101% in assay [9] and 96% in assay [10].
Consider `O=C1Nc2ccc(Br)cc2/C1=C\c1cc2c([nH]1)CCCC2`, for which the residual activity in assay [1] is 34%; in assay [2], 23%; in [3] it was 74%; in assay [4] it was 51%; in assay [5], 109%; in assay [6], 99%. The values for the residual activity in assay [7], in assay [8] and in [9] were 108%, 80% and 105%, respectively.
On to `CN(C)c1ccc(/C=C2\C(=O)Nc3ccccc32)cc1`, for which the residual activity in [1] is 79%; in [2] it was 14%; in [3], 101%; in assay [4], 30%; in assay [5], 114%; in assay [6], 92%. The residual activity in assay [7] turned out to be 89%; in assay [8], 86%; in assay [9], 96%; in assay [10] it was 100%.
In the case of `Nc1n[nH]c2nnc(-c3c(-c4ccccc4)nn4ccccc34)cc12`, the residual activity in assay [1] came out at 105%; in assay [2] it was 100%; in [3], 97%; in assay [4], 99%; in [5], 102%; in assay [6], 94%. Moreover, the residual activity turned out to be 97% in [7], 77% in assay [8], 99% in assay [9] and 82% in [10].
Take `CC[n+]1c(/C=C/N(C)c2ccccc2)n(-c2ccccc2)c2ccc(-c3nc4ccccc4s3)cc21`: the residual activity was found to be 117% in assay [1]; 94% in [2]; 103% in assay [3]; 125% in assay [4]; 121% in assay [5]; 149% in [6]. Moreover, the residual activity came to 110% in assay [7], 146% in assay [8], 105% in assay [9] and 65% in [10].
On to `CN(C)CCCn1cc(C2=C(c3c[nH]c4ccccc34)C(=O)NC2=O)c2ccccc21`, for which the residual activity was 121% in assay [1]; 78% in assay [2]; 106% in assay [3]; 65% in assay [4]; 63% in assay [5]; 15% in assay [6]. The residual activity is 60% in assay [7], 20% in assay [8], 30% in assay [9] and 7% in assay [10].
